tested on: VDR:RXRa (NR concentration 270 nM, RXRa partner concentration 90 nM); experiment: PBM binding z-score (relative to random genomic background probes); higher = stronger binding; sequences stand for … in GC…GCGATTGACAGCGTAGAATGAAGG
Protocol: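 Protein-binding microarray (Agilent 4x180K custom design, double-stranded 60-nt probes: 5' GC cap, 34-nt variable region, 24-nt constant primer region; full probe sequence given). Purified or IVT nuclear receptor:RXRα heterodimers (3:1 NR:RXRα, mostly 270:90 nM) or homodimers were incubated for 1 h in PBS with 2% milk and no ligand, then detected with Alexa488 antibodies. Fluorescence from o1-orientation probes (~5 replicates averaged) was converted to z-scores against 500 random hg19 background probes. Variable regions are seed direct-repeat (DR0–DR5) sites, all their single-nucleotide variants and half-site ablations.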

Sequence	PBM binding z-score
CCAGACAGGTGAGAAAGTAACTCAGCCTCGATTA	0.0167
CCTACTGGGACATTCAGAGGTCATTGATCATATG	4.18
ACTCGGAGGACAAAGGTCAGAGGTACGCCAGTGA	3.52
AGTCAAAGTTCATCTAGGTGACGTAAGATATGCT	4.96
GCTTGTAAATCAAGGTTAAGAAAGACTAAGCTAA	0.379
CGTCCAAGGTGAATGCTAGGTCAGTGAAAGCATT	0.559
TGATTGAGGTTAAAGATCAGGGAACGTGGCGTCG	1.94
GGAACGAAGGCAAGTTGATAGCAGAGTTTGATGG	-0.696
TCTTATAGGTAATACAGGTGAAAGTCGGCATCTA	1.36
CTCGAAAGGTCGTGCTCGGGTGAGTATACCAAAC	3.43
ATCTCTAGGTAAGACTCAGTTCAGTTAAGAACGC	1.12
TCGAGTAGGTCACCAATGGGGCATTCAGCTTTCT	2.62
TCTTGTAGATCAATTGAGGTTAAGAAAGTGCGCT	1.86
TTTTGTAGATCAGCAGGTTAAGAAAGCTGGCCAA	0.0929
ATATGTAAGTTACATCCGGGTCATTCAGGCTATG	3.56
CATACAGGGTCAGCTAGGCCAGAATAGGGACGGC	3.8
CCTGCTTGGTCAATGGTCAGCTAAAGCAGCTCGC	-0.576
ATCTCTAGGTAAAAGTTCAGGGAATCCCGAGGAT	1.54
AGAATGAGGTTATACGTAGATTAGGGAAGAAAGT	1.44
CAAACTAGTTCACAGAGGTCAAAGTCCGTGCGTA	7.47

Sequence	PBM binding z-score
ATATGTAGGTTACATCCGGGTCCTTCAGGCTATG	0.695
TCTGCTAGGTCAACGATGGTCATCTAATCTGCTA	2.16
CGTCCAAGGTCAATGCTAAGTCAGTGAAAGCATT	3.83
AGAACGACGGCAATGAGTTGATAGCACGGGTGGC	-0.0161
CGTCCAAGGTCAGCAGGTCCGTGAAAGCGACGTG	6
CCTAGCAGGCCAATCCGGGTCACTCAAGGCTTGA	2
CCAACTGGGCCAAAGGTCATTGATTCCAATGCTC	4.72
CGAACTAGGTCATCCAGGACAGTTAATACATTGA	4.42
TCGATTAGTTGATTAGGGCAACCGAAACAGCGGA	0.219
CCTTCTAGGTCATGGTCAGCTAATCTACAGTATG	2.07
TCTTGGAGGACACGAAAGGTCAGAGCTCGACATC	3.58
GCATATAGGTAATACAAGGTGCAAGTCCGATTGT	0.355
TCTGCTAGGTCAACGATGGTCAGCTATTCTGCTA	1.71
GCTTACGGCTCAAAGGTTATAGCATGAATAGAAT	0.88
TCATATAGGTACAAGGTGAAAGTCGGTGTGGTAA	1.22
ACTATTAGTTGACTTAGGGCGACCGATACGACGC	0.175
ATATGTAGGTTATCGGGTCATTCACTTTGCGCAT	3.73
GATACAGGGTCAGCTAGAGACCAGAGTATGGAAA	2.23
CCAAGTAGGTTATGGGGCATTCAGGCAACGGTGA	-0.0794
CCTAGCTGGTCAAGGTCACACACGCTATAGGTAC	3.75
